Assay results published in PubChem BioAssay.
Unmarked numbers belong to inactive results. For some assays here: Results with a measured potency or affinity are listed apart. Active and inactive are the calls of the source. Unless noted, the rule behind the calls is not given here.

What was measured:
[1] = antimalarial activity against Dd2 strain (AID 2302;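 active = growth inhibition above 50% at the single 2 µM test dose, taken to imply half-maximal potency below 2 µM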;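 note: 0% = DMSO untreated growth and 100% = chloroquine plus artemisinin killed control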); conditions: P. falciparum Dd2 in RBCs, LDH growth readout, 72 h; at 2 µM; hits give high values
[2] = human hepatoma cell viability loss – ATP luminescence, cytotoxicity control for P. falciparum antimalarial project, primary screen (AID 2303;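 active = inhibition above 50%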;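 note: 0% = DMSO wells and 100% = digitonin-killed cells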); conditions: HepG2 viability, 24-48 h, at 10 µM, hits give high values
[3] = biological target: L-lactate dehydrogenase (Plasmodium falciparum (isolate CDC / Honduras)) (UniProt Q27743); test: PfLDH activity inhibition – cell lysate, 3D7 strain, counter-screen for P. falciparum growth inhibition project (AID 2304);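 note: 0% = vehicle and 100% = reference inhibitor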; conditions: P. falciparum 3D7 crude extract, LDH APAD/NBT absorbance; at 2 µM; hits give high values
[4] = inhibition of 3D7 malaria parasite growth – strain 3D7 (AID 2306);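 note: 0% = DMSO wells and 100% = chloroquine plus artemisinin control wells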; conditions: P. falciparum 3D7 erythrocytic growth, LDH absorbance, 72 h; at 2 µM; hits give high values
[5] = biological target: Calcium-dependent protein kinase 1 (Plasmodium falciparum (isolate 3D7)) (UniProt P62344); test: PfCDPK1 kinase inhibitors, biochemical, TCAMS library (AID 1159585; cut-off not given, nearly all actives have IC50 up to about 0.98 µM;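 note: inhibitors leave more ATP so luminescence rises with inhibition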); conditions: recombinant PfCDPK1, Kinase-Glo ATP depletion luminescence
[6] = biological target: Plasmodium falciparum protein kinase 6 (PK6, PF3D7_1337100) (UniProt Q8IDW1); test: PfPK6 kinase inhibitors, biochemical, TCAMS library (AID 1159586); conditions: recombinant PfPK6, Kinase-Glo ATP depletion luminescence
[7] = biological target: Protein kinase 7 (PK7), Plasmodium falciparum 3D7 (PF3D7_0213400) (UniProt Q7YTF7); test: inhibition of Plasmodium PK7 catalytic activity – biochemical, TCAMS antimalarial set, Kinase-Glo luminescence (AID 1159587); conditions: recombinant PfPK7, Kinase-Glo ATP depletion luminescence
[8] = biological target: Calcium-dependent protein kinase 4 (Plasmodium falciparum (isolate 3D7)) (UniProt Q8IBS5); test: PfCDPK4 kinase inhibitors, biochemical, TCAMS library (AID 1159588; cut-off not given, nearly all actives have IC50 up to about 0.91 µM); conditions: recombinant PfCDPK4, Kinase-Glo ATP depletion luminescence
Calcium-dependent protein kinase 4 (Plasmodium falciparum (isolate 3D7)), sequence (Q8IBS5 whole entry, looked up): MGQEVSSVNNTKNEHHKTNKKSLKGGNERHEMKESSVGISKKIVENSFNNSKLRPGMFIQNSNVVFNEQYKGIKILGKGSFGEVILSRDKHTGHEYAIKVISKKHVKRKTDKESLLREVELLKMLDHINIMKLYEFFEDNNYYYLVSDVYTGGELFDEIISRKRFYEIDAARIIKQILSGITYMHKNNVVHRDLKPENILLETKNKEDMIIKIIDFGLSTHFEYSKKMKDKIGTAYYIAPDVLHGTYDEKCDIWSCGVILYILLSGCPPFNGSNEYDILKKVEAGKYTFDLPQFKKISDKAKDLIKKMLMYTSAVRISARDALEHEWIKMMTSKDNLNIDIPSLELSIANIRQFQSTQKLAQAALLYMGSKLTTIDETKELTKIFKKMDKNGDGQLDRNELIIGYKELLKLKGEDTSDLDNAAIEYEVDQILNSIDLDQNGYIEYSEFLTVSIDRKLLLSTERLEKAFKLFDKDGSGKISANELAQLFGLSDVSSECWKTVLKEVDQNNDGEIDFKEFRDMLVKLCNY

Protein kinase 7 (PK7), Plasmodium falciparum 3D7 (PF3D7_0213400), sequence (Q7YTF7 1-343): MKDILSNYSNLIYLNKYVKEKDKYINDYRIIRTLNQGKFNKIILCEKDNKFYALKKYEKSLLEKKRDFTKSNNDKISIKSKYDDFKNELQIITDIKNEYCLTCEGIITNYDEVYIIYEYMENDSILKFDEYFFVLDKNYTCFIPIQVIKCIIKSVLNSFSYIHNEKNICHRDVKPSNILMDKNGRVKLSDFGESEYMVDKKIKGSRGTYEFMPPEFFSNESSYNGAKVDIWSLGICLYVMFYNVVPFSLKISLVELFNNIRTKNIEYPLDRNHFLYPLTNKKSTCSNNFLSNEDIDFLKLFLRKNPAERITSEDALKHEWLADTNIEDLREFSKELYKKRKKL
Calcium-dependent protein kinase 1 (Plasmodium falciparum (isolate 3D7)), sequence (P62344 whole entry, looked up): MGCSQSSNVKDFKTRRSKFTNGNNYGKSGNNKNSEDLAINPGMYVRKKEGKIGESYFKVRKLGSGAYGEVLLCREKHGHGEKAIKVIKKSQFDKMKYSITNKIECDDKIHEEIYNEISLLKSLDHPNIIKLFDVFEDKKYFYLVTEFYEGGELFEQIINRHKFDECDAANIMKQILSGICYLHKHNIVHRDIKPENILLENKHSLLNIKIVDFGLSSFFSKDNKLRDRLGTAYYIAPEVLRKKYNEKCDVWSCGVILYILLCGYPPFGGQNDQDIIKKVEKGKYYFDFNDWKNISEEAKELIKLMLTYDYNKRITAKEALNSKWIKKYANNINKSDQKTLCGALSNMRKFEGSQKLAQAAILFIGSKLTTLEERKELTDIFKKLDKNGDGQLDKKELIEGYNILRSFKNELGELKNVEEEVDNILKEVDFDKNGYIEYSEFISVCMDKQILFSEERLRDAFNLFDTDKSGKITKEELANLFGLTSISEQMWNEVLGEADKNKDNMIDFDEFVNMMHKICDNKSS
L-lactate dehydrogenase (Plasmodium falciparum (isolate CDC / Honduras)), sequence (Q27743 whole entry, looked up): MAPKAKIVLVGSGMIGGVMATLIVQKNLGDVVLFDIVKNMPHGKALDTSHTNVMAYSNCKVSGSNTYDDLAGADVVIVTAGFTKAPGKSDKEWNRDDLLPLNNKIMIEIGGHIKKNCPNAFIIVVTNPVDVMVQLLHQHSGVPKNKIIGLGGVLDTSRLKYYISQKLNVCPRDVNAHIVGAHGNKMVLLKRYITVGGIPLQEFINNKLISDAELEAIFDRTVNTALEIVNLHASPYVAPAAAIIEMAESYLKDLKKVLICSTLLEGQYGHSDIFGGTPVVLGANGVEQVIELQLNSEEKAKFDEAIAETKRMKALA
Plasmodium falciparum protein kinase 6 (PK6, PF3D7_1337100), sequence (Q8IDW1 1-305): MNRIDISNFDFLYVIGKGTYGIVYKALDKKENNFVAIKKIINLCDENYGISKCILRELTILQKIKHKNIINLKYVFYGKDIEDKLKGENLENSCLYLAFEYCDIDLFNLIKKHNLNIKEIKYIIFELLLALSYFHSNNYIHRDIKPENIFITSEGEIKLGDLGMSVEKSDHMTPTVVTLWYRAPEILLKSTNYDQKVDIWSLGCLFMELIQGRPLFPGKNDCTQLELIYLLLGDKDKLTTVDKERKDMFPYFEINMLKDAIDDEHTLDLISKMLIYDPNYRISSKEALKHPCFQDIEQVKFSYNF

Structure (SMILES)	growth inhibition [1]	inhibition [2]	inhibition [3]	growth inhibition [4]	outcome [5]	outcome [6]	outcome [7]	outcome [8]
COc1cccc(OC)c1CN1CCC(N(C)CCCCCCCCN2CCC(OC(=O)Nc3ccccc3-c3ccccc3)CC2)CC1	100% (active)	100% (active)	1%	99% (active)	inactive	inactive	inactive	inactive
O=C(/C=C/c1ccc(-c2ccccc2)cc1)NCCCCCN1CCC(c2c[nH]c3ccccc23)CC1	23%	91% (active)	6%	97% (active)	inactive	inactive	inactive	inactive
CC(Cc1ccc(NC(=O)c2ccc(CC(C)NCc3ccc(Cl)cc3)cc2)cc1)NCCc1cccc(Cl)c1 (configuration not stated)	75% (active)	95% (active)	-5%	101% (active)	inactive	inactive	inactive	inactive
Cc1[nH]c2ccccc2c1CC1CCN(CC2CCN(C(=O)/C=C/c3ccc(Cl)c(Cl)c3)CC2)CC1	14%	34%	-3%	92% (active)	inactive	inactive	inactive	inactive
COc1ccc(Nc2nc(C)cc(NCc3ccc(-c4c(C)noc4C)cc3)n2)cc1	50% (active)	48%	-5%	99% (active)	inactive	inactive	inactive	inactive
Cc1cc(C)cc(OCC(O)CN(Cc2cc(Cl)cc(Cl)c2)C(=O)Nc2ccccc2Cl)c1 (configuration not stated)	37%	-1%	2%	93% (active)	inactive	inactive	inactive	inactive
COc1ccc(Oc2ccc(-c3c(C)[nH]c(C)cc3=O)cc2)cc1	88% (active)	-12%	-3%	93% (active)	inactive	inactive	inactive	inactive
Cc1cccc2[nH]c(-c3ccc(-c4ccc(CN5CCCCC5)cc4)cc3)nc12	99% (active)	27%	-2%	100% (active)	inactive	inactive	inactive	inactive
CC(C)CCN1CCC(Oc2ccc(NC(=O)c3cccs3)cc2Cl)C1 (configuration not stated)	93% (active)	17%	2%	94% (active)	inactive	inactive	inactive	inactive
CC1(C)N=C(N)NC(NOCC=Cc2ccccc2)=N1	2%	35%	-2%	98% (active)	inactive	inactive	inactive	inactive
COc1cc(Nc2nc(N)c3cc(OC)c(OC)cc3n2)cc(OC)c1	102% (active)	7%	4%	101% (active)	inactive	inactive	inactive	inactive
CCN(CC)CCNc1ccnc2[nH]c3ccc([N+](=O)[O-])cc3c12	76% (active)	6%	-4%	100% (active)	inactive	inactive	inactive	inactive
COc1cccc(Nc2nccc(NCC(O)c3cccc(C(F)(F)F)c3)n2)c1 (configuration not stated)	27%	6%	-4%	96% (active)	inactive	inactive	inactive	inactive
N#Cc1cc([N+](=O)[O-])ccc1-n1nc(-c2cccc(Cl)c2)n(CC2CCCO2)c1=S (configuration not stated)	89% (active)	0%	-2%	91% (active)	inactive	inactive	inactive	inactive
COc1cccc(OCC2CCCN(CCCCNC(=O)c3ccc(NC(=O)c4ccc(Cl)cc4)cc3)C2)c1 (configuration not stated)	49%	33%	7%	100% (active)	inactive	inactive	inactive	inactive
O=C(Nc1ccc2c(c1)CCN2C1CCN(Cc2cc(F)cc(F)c2F)C1)c1ccco1 (configuration not stated)	95% (active)	-2%	1%	96% (active)	inactive	inactive	inactive	inactive
Cc1ccc(C(=O)c2oc3ccc4c(C)cc(=O)oc4c3c2C)cc1	48%	-8%	1%	86% (active)	inactive	inactive	inactive	inactive
COc1ccc(CCNc2nc(N)c3cc(OC)c(OC)cc3n2)cc1	1%	16%	-1%	100% (active)	inactive	inactive	inactive	inactive
CC(=NN=C(N)N)c1ccc2c(ccc3ccccc32)c1	15%	47%	8%	100% (active)	inactive	inactive	inactive	inactive
